For four molecules, outcome, potentiation and inhibition results are on record in PubChem BioAssay.

The subject of experiment [1] is TRPC4 beta (transient receptor potential cation channel C4), mouse. The experiment can be described thus: activators of mouse TRPC4 channel, confirmation, cell-based, Fluo4 calcium, HEK293 TRPC4beta/mu-opioid, duplicates, 10 µM (AID 2426;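 active = fluorescence ratio normalized to control raised more than 50% in primary screen plus both repeat runs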). To be noted: Fluo4 calcium fluorescence, at 10 µM; hits give high values.
Experiment [2] relates to transient receptor potential cation channel C4 beta (TRPC4), mouse. The experiment can be described thus: activators of mouse TRPC4 channel, confirmation, cell-based, second round, Fluo4, HEK293 TRPC4beta/mu-opioid, 1 µM (AID 2461;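 active = primary screen active and over 50% activation in each of two duplicate runs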). As to conditions: Fluo4 calcium fluorescence, at 1 µM; hits give high values.
Experiment [3] deals with TRPC4 (transient receptor potential cation channel C4 beta), mouse. Put plainly: positive allosteric modulators of mouse TRPC4, confirmation, cell-based, second round, Fluo-4, HEK293 TRPC4beta/mu-opioid, 1 µM (AID 2554;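 active = primary screen hit whose fluorescence ratio, in both repeats, exceeds the weak agonist control mean by 3 SD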). As to conditions: DAMGO EC20, Fluo-4 calcium flux, at 1 µM; hits give high values.
Experiment [4] deals with TRPC4 beta (transient receptor potential cation channel C4), mouse. Put plainly: positive allosteric modulators of mouse TRPC4, confirmation, cell-based, Fluo-4, HEK293 TRPC4beta/mu-opioid (AID 2555;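 active = primary screen hit whose calcium fluorescence ratio, in both repeats, exceeds the weak agonist control mean by 3 SD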). As to conditions: DAMGO EC20, Fluo-4 calcium flux, at 10 µM; hits give high values. For orientation: Calcium flux is commonly read through the fluorescence of an indicator in the cells.

The target in experiment [5] is Short transient receptor potential channel 4 (Mus musculus) (UniProt Q9QUQ5). Put plainly: inhibitors of mouse TRPC4 channel, confirmation, cell-based, Fluo4, HEK293 TRPC4beta/mu-opioid (AID 2636;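 active = calcium signal cut by more than 3 SD below the full-agonist control yet still positive, in both repeats and the earlier primary screen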). As to conditions: DAMGO, Fluo4 calcium flux, at 10 µM; hits give high values.
For experiment [6] the target is unchanged. The experiment can be described thus: inhibitors of mouse TRPC4 channel, confirmation, cell-based, second round, Fluo4, HEK293 TRPC4beta/mu-opioid, 1 µM (AID 2637;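 active = calcium signal ratio cut to more than 3 SD under the fully stimulated control mean yet still positive, in both repeats and the primary screen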). To be noted: Fluo4 calcium flux, DAMGO, at 1 µM; hits give high values.
For experiment [7] the target is unchanged. Put plainly: mouse TRPC4 channel activators, dose response, cell-based, HEK293 TRPC4/mu-opioid, Fluo-4 calcium (AID 434937).
For experiment [8] the target is unchanged. Put plainly: TRPC4 positive allosteric modulators, dose response, cell-based, HEK293 TRPC4/mu-opioid, Fluo-4 calcium, EC20 DAMGO (AID 434941;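 active = earlier screen potentiator hit that boosts the TRPC4 ion channel at some dose, with a dose response; inactive = no potentiation, no dose response, or not a prior hit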;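 note: calcium entry triggered by an EC20 dose of DAMGO at the co-expressed mu-opioid receptor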).
Experiment [9] has the same target. Put plainly: mouse TRPC4 channel inhibitors, dose response, cell-based, HEK293 TRPC4/mu-opioid, Fluo-4 calcium (AID 434942;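 active = primary screen inhibitor hit that blocks the TRPC4 channel at some tested dose, yielding a dose curve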).
In experiment [10] the target is Short transient receptor potential channel 6 (Mus musculus) (UniProt Q61143). The experiment can be described thus: inhibition of mouse TRPC6 channel, confirmation, selectivity assay for TRPC4 inhibitor project, cell-based, HEK293, membrane potential dye, duplicate (AID 434948;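 active = active in primary screen and both duplicates, each dropping signal beyond three positive-control SD with fluorescence still positive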). To be noted: HEK293 TRPC6, membrane potential dye fluorescence, at 10 µM, stimulated with maximal-effect acetylcholine; hits give high values.

Experiment [11] has the same target. The experiment can be described thus: activation of mouse TRPC6 channel, confirmation, selectivity assay for TRPC4 activator project, cell-based, HEK293, membrane potential dye, duplicate (AID 434950;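 active = membrane potential signal rise above negative control mean plus 3 SD in both duplicates, also active in the earlier TRPC4 screen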). To be noted: HEK293 TRPC6, membrane potential fluorescence, at 10 µM; hits give high values.
Experiment [12] shares this target. Put plainly: TRPC6 potentiation by TRPC4 potentiator hits, confirmation, selectivity assay for TRPC4 potentiator project, HEK293 cells, membrane potential dye, duplicate (AID 434952;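 active = compound raising the membrane signal above positive-control mean plus 3 SD in both repeats, and a primary screen hit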). As to conditions: HEK293 TRPC6, membrane potential dye fluorescence, at 10 µM, maximal acetylcholine added after compound; hits give high values.
In experiment [13] the target is Short transient receptor potential channel 4 (Mus musculus) (UniProt Q9QUQ5). Put plainly: calcium flux activators in TRPC4/5HT1a cells, counter-screen for TRPC4 activator project, cell-based, second counter screen, HEK293 TRPC4/5HT1a, Fluo-4 (AID 434977;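 active = calcium signal rise above buffer-control mean plus 5 SD in both duplicates, and also a hit in the primary screen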). As to conditions: Fluo-4 calcium flux, at 10 µM; hits give high values.
Experiment [14] can be described thus: calcium flux inhibitors in TRPC4/5HT1a cells, confirmation, counter-screen for TRPC4 inhibitor project, cell-based, second counter screen, HEK293 TRPC4/5HT1a, Fluo-4 (AID 434978;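 active = primary screen active whose calcium signal fell more than 3 SD beyond the full-serotonin control mean in both duplicate plates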;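 note: serotonin given first at submaximal then at maximal dose after compound preincubation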). To be noted: Fluo-4 calcium flux, at 10 µM, serotonin added to trigger calcium flux; hits give high values.
The test system of experiment [15] is TRPC4 (mouse), co-expressed with 5HT1a in HEK293. The experiment can be described thus: calcium flux potentiators in TRPC4/5HT1a cells, confirmation, counter-screen for TRPC4 potentiator project, cell-based, second counter screen, HEK293 TRPC4/5HT1a, Fluo-4 (AID 434979;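 active = signal rise over 3 SD above mean of control wells given weak agonist, in both repeats and first screen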). As to conditions: Fluo-4 calcium flux, at 10 µM, serotonin added at its EC20 dose; hits give high values.

Experiment [16] is described as follows: calcium flux activation in mu-opioid HEK293 cells, confirmation, counter-screen for TRPC4 activator project, cell-based, HEK293 mu-opioid receptor line (AID 449723;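 active = hit in primary screen, with calcium signal over 5 SD above buffer well mean in both duplicates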;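 note: counter screen cells carry the mu-opioid receptor alone and lack TRPC4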). To be noted: Fluo-4 calcium fluorescence, at 10 µM; hits give high values.
Experiment [17] can be described thus: calcium flux enhancement in mu-opioid HEK293 cells, confirmation, counter-screen for TRPC4 allosteric potentiator project, cell-based, HEK293 mu-opioid receptor line (AID 449724;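 active = calcium signal rise more than 3 SD above the low-dose agonist control mean, in both duplicate plates and the primary screen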;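 note: HEK293 cells carrying mu-opioid receptor only with no TRPC4 channel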). To be noted: Fluo-4 calcium flux, at 10 µM, compound added before EC20 DAMGO stimulus; hits give high values.

Structures are written as SMILES. For some assays here: Potency and affinity values are given separately. Activity calls are given as the source filed them.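 Rule for the calls, unless noted: active = primary screen activator hit with a dose response curve and TRPC4 channel activation at any tested dose; inactive = no activation, no dose response, or not a primary hit.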

Short transient receptor potential channel 4 (Mus musculus), sequence (Q9QUQ5 whole entry, looked up): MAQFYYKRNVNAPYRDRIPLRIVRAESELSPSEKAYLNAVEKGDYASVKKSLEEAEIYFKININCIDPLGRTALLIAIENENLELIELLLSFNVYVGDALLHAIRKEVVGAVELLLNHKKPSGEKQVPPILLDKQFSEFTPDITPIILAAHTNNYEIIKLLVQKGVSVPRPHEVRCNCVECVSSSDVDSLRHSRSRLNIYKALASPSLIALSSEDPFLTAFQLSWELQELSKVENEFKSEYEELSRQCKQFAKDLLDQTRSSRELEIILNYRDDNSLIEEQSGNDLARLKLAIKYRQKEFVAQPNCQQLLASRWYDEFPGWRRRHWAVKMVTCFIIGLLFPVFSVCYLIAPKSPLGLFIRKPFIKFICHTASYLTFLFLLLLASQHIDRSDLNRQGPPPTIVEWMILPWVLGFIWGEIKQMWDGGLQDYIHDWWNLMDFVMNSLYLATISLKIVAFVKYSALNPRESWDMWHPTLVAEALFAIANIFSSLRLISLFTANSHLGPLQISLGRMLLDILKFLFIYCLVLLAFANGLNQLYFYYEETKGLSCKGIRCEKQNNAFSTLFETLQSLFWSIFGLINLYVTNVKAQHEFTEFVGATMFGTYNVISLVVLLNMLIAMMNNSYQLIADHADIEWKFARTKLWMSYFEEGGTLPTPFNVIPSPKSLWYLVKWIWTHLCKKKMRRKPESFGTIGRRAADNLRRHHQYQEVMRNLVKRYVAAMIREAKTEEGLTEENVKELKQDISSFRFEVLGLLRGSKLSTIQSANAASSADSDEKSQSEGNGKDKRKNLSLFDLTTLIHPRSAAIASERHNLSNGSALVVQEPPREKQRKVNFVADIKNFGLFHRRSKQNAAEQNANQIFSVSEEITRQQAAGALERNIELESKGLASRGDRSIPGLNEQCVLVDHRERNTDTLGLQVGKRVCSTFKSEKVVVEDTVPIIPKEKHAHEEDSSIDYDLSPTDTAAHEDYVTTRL
Short transient receptor potential channel 6 (Mus musculus), sequence (Q61143 whole entry, looked up): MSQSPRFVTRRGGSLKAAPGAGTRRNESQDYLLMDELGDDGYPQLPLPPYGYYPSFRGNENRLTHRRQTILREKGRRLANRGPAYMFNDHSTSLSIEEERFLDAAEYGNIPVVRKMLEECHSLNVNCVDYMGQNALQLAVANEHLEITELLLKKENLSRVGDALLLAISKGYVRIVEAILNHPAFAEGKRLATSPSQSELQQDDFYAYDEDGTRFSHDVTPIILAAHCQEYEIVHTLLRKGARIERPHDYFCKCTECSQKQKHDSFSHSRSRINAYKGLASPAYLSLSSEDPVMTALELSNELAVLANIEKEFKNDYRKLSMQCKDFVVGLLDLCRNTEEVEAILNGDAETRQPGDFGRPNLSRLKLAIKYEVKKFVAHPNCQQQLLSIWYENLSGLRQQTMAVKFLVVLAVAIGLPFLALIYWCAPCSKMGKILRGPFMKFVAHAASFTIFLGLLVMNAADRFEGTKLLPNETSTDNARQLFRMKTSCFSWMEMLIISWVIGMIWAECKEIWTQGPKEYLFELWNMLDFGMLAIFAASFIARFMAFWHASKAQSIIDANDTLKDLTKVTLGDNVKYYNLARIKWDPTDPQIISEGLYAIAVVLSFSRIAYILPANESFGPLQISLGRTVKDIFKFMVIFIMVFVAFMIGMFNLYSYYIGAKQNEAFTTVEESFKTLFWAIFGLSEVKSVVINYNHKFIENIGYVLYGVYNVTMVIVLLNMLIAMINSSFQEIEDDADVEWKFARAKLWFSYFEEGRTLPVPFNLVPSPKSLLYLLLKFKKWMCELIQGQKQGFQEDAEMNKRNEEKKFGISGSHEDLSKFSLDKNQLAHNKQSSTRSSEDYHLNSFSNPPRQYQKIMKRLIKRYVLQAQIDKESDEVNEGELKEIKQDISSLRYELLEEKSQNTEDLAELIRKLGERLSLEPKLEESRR

As to `COc1ccc(C(=O)/C=C/C(=O)N(CC(=O)NC2CCCCC2)CC2CCCO2)c(O)c1` (stereo not drawn), the outcome in experiment [1], in experiment [2], in [3], in experiment [4], in experiment [5] and in [6] was inactive. The result in experiment [7], in experiment [8], in experiment [9], in experiment [10], in [11] and in experiment [12] was inactive. The result in experiment [13], in experiment [14], in experiment [15], in [16] and in experiment [17] was inactive.

Turning to `O=C1CC(NS(=O)(=O)c2cccs2)CN1c1ccccc1` (stereo not drawn), the result in [1], in experiment [2], in [3], in experiment [5], in experiment [6] and in experiment [7] was inactive. Further, the outcome in experiment [8], in [9], in experiment [10], in experiment [11], in [12] and in experiment [13] was inactive. The outcome in experiment [14], in [16] and in [17] was inactive. Moreover, the potentiation was 14% (active) in experiment [4] and 29.8% (active) in experiment [15].

Turning to `CCc1nc2ccccc2n1Cc1ccc(F)cc1`, the outcome in [1], in [2], in [3], in experiment [4], in experiment [5] and in [6] was inactive. Further, the result in [7], in experiment [8], in experiment [9], in experiment [10], in experiment [11] and in experiment [12] was inactive. The outcome in [13], in experiment [14], in experiment [15], in [16] and in [17] was inactive.

As usually defined, the inhibition is the percentage by which the read-out fell short of the control. On to `COc1ccc(/C=N/NC(=O)c2ccc(F)cc2)cc1CN1CCc2cc(OC)c(OC)cc2C1C` (stereo not drawn), for which the result in experiment [1], in experiment [2], in experiment [3], in experiment [4], in experiment [6] and in experiment [7] was inactive. For the same molecule, the outcome in experiment [8], in experiment [9], in [10], in [11], in experiment [12] and in [13] was inactive. Further, the result in experiment [14], in experiment [15], in [16] and in experiment [17] was inactive. In addition, the inhibition in experiment [5] was 86% (active).
